# Hits are enriched below; roughly 17% of the tested compounds scored in any of these assays.
# DT40 TDP1 CPT: qHTS for Inhibitors of human tyrosyl-DNA phosphodiesterase 1 (TDP1): qHTS in cells in presence of CPT | chicken DT40 Tdp1-/-;hTDP1 cells + 20 nM CPT, ATP luminescence, 48 h | Potency, µM (top dose mostly 46.2 µM), inactives show at the top dose activity change, negative = growth inhibition, usual class: inhibitors | hit rate 12% among 420,000 | AID 686979, 2013; further: on the % scale 0 is the no-effect control and ±100 the full control effect; nearly all actives have a fitted effect of over 55% in size
#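 Chicken DT40 Tdp1-/- cells complemented with human TDP1, 400 cells/well, exposed to compounds plus 20 nM camptothecin for at least 48 h at 37 C; viability read as ATP content by CellTiter-Glo luminescence.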
# DT40 TDP1 no CPT: qHTS for Inhibitors of human tyrosyl-DNA phosphodiesterase 1 (TDP1): qHTS in cells in absence of CPT | DT40 Tdp1-/- hTDP1 cells, no CPT, ATP luminescence, 48 h | Potency, µM (series often up to 46.2 µM), without a hit: at the highest dose activity change, negative = growth inhibition, most hits filed as inhibitors | hit rate 15% among 420,000; further: on the % scale 0 is the no-effect control and ±100 the full control effect; nearly all actives have a fitted effect of over 55% in size
#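 No-CPT arm: Tdp1-/-;hTDP1 DT40 cells (400/well) plus compounds, incubated ≥48 hr at 37 °C. Readout CellTiter-Glo luminescence.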
# ATXN2 expr inh: Primary qHTS for Inhibitors of ATXN expression. HEK-293 ATXN2-luciferase reporter, luminescence, 24 h. Potency, µM (doses to about 57 µM), inactives show at the highest dose activity change, negative = inhibition, actives largely listed as inhibitors. hit rate 0.72% among 360,000. AID 1745845, 2022; further: on the % scale 0 is the no-effect control and ±100 the full control effect; nearly all actives have a fitted effect of over 55% in size
#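 qHTS (up to 57 uM final) was run with 24 h compound exposure of reporter cells at 37 °C. Each well was multiplexed: SteadyGlo luminescence measured ATXN2-luciferase expression after a fluorogenic Gly-Phe-AFC viability readout (25 uM final).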
# ATXN viability: Viability Counterscreen for Primary qHTS for Inhibitors of ATXN expression | S2 cells (HEK-293 line with an ATXN2-luciferase reporter) viability, CellTiter-Fluor protease fluorescence, 24 h | Potency, µM (titrated, usually from 56.7 µM), most hits filed as cytotoxic | hit rate 0.49% among 400,000; further: nearly all actives have a fitted effect of over 40% in size
# HepG2 viability: qHTS for Inhibitors of TGF-b: Cytotox Counterscreen | Potency, µM (series often up to 46.1 µM), for inactives: at the highest dose activity change, negative = cytotoxicity, usual class: cytotoxic | AID 588856, 2011 | HepG2 CAGA-GFP viability, ATP luminescence, 18 h | hit rate 0.76% among 410,000
#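 HepG2 CAGA-GFP cells (1000/well, DMEM with 1% FBS) received compound, then TGF-beta at 500 pg/mL final, and were incubated 18 hours at 37 degrees C. Viability was read by CellTiter-Glo luminescence. Media-only wells were set as complete cell-killing and DMSO as no toxicity.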
# TGFb inhibitor: qHTS for Inhibitors of TGF-b; hit rate 1.2% among 410,000; Potency, µM (doses to about 46.1 µM), without a hit: at the top dose activity, negative = inhibition, actives largely listed as inhibitors; HepG2 CAGA-GFP TGF-b/SMAD3 reporter, GFP fluorescence, 18 h; TGF-beta stimulated, 500 pg/mL final; further: on the % scale 0 is the no-effect control and ±100 the full control effect; nearly all actives have a fitted effect of over 65% in size
#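 TGF-beta reporter screen: HEPG2 CAGA-GFP, 1% FBS, 500 pg/mL TGF-beta final, 18 h; per-cell GFP summed per well; curves fitted and categorized by class.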
# * marks the source's active call; other numbers are inactive results; i = inactive; ? = inconclusive; . = not tested or not shown; [ ] = dose if it differs, or a comment. The call rests on the fitted dose curve; in most records, active means well fitted curve in the direction sought with a large enough effect; inconclusive means small, poorly fitted or top-dose-only effect, or another doubt; inactive means no such curve, though single readings can be large; an effect the other way counts as inactive or inconclusive. Potency means the concentration at half of the fitted maximal effect.
SMILES,DT40 TDP1 CPT,DT40 TDP1 no CPT,ATXN2 expr inh,ATXN viability,HepG2 viability,TGFb inhibitor
CCN(CC)c1ccc(CNCc2cccs2)cc1,16µM*,21µM*,11%,i,-7%,6%
Cc1nc(Nc2cc(F)ccc2C)c2nnn(Cc3ccccc3)c2n1,?,21µM*,-24%,i,-23%,5%
CCN(Cc1ccccc1)C(=O)c1cccc(S(=O)(=O)N2CCN(Cc3ccccc3)CC2)c1,16µM*,26µM*,-6%,i,-20%,-17%
O=C(N/N=C/c1ccc(Cl)cc1)c1cc(-c2cccnc2)nc2ccccc12,?,7.3µM*,-8%,i,2%,-31%
CCCCSc1nnc2n(-c3cccc(C)c3)c(=O)c3c4c(sc3n12)CCCC4,?,16µM*,4%,?,0%,-1%
CCN(CC)CCC(c1cc(OC)c(OC)c(OC)c1)c1c(OC)cc(OC)c2c1OC(=O)CC2c1ccc(N(C)C)cc1 (centres undefined),.,.,.,.,-3%,5%
CN1C(=O)/C(=C/c2ccccc2Cl)Sc2ccc(C(=O)N3CCCC3)cc21,?,26µM*,.,i,-43%,?
COc1ccccc1CNC(=O)c1c(O)nc2cc(C)ccn2c1=O,4%,-10%,12%,i,5%,13%
CCc1ccc(-n2nc(C)c3c(C)cc(=O)n(CC(=O)NCc4ccc(C)cc4)c32)cc1,-29%,?,-6%,i,-4%,-11%
O=C(N/N=C/c1c(Cl)cccc1Cl)c1cccc(F)c1,1%,0%,35%,i,-19%,18%
COc1ccc2c(c1)c(/C=N/Nc1ccc(C(=O)O)cc1)c(C)n2C,10%,-15%,.,i,-2%,23%
CCOc1ccc2[nH]c3c(N4CCN(c5ccccn5)CC4)ncnc3c2c1,8.9µM*,16µM*,?,i,-43%,-8%
COC(=O)c1c(NC(=O)CC2SC(N)=NC2=O)sc(C)c1C (centres undefined),?,-2%,-7%,i,-87%,-25%
Cc1ccc2nc(-c3ccc(N=Nc4cc(S(=O)(=O)O)c5ccccc5c4O)cc3)sc2c1S(=O)(=O)O,?,?,.,.,3%,-13%
CCCCCCCCCCCCCCCC(=O)N[C@H](CN1CCOCC1)[C@H](O)c1ccccc1,-19%[4.12 µM],-14%[4.12 µM],.,.,.,.
Cc1ccc(-n2nc(C)c3c2NC2=C(C(=O)CC(C)(C)C2)C3c2ccccc2OCC(=O)O)cc1 (centres undefined),?,?,-27%,i,-2%,7%
CC(/C=N/NC(=O)c1nnn(-c2nonc2N)c1C(C)C)=C\c1ccccc1,?,?,.,?,-38%,16µM*
COc1cccc(N(C(=O)c2cnccn2)C(C(=O)NC2CCCCC2)c2ccc(Cl)cc2)c1 (centres undefined),-18%,-21%,2%,i,-26%,-13%
CN=C1N[C@H](c2ccccc2)N(c2ccccc2)S1,?,?,.,.,-1%,-2%
COc1cc(CC(=O)Nc2ccc3nc(C)sc3c2)cc(OC)c1OC,-21%,?,.,i,-5%,-10%
COc1cccc(Nc2nc(-c3sc(NC(=O)CC(C)C)nc3C)cs2)c1,13µM*,23µM*,9%,i,-23%,-5%
COc1ccc(N(CC(=O)N2CCN(C)CC2)S(=O)(=O)c2ccccc2)cc1,3%,9%,3%,i,4%,-22%
CCOc1ccccc1C(=O)NC1CC2CCCC(C1)N2Cc1ccc(C)cc1 (centres undefined),?,21µM*,-2%,i,1%,-10%
Cc1ccc(-c2nnc(-c3ccccc3)c(-c3ccccc3)n2)cc1,?,?,0%,i,-18%,3%
CCCN(CC1CC1)c1cc2c(c3c1ccn3C)C1CCC2O1 (centres undefined),15µM*,10µM*,-7%,i,-20%,-25%
SMILES,DT40 TDP1 CPT,DT40 TDP1 no CPT,ATXN2 expr inh,ATXN viability,HepG2 viability,TGFb inhibitor
Cc1cc(/C=C2\Cc3ccccc3C2=O)c(C)n1-c1ccccc1,?,13µM*,-43%,.,-15%,-24%
C=CC[C@@H](CC(=O)N[C@H](CO)Cc1ccccc1)C(=O)N[C@H](COC(=O)[C@@H](CC=C)Cc1ccc(F)cc1)Cc1ccccc1,23µM*,15µM*,5%,i,1%,-25%
CCC(CC)C(=O)Nc1ccc(Nc2ccccc2)cc1,?,?,3%,i,0%,11%
CCN1CCN(S(=O)(=O)c2ccc(Cl)c(C(=O)NCCOc3ccc(C)cc3)c2)CC1,?,-29%,-5%,i,-38%,-2%
CCN(CC)S(=O)(=O)c1ccc(N2CCN(c3ccccc3OC)CC2)c(N)c1,9.2µM*,7.3µM*,?,i,-6%,-4%
CC(C)c1cc(CNC(=O)c2cc(COc3cncc(Cl)c3)on2)on1,?,18µM*,.,i,-19%,-20%
COc1ccc(N(C(=O)Cc2cccs2)C2C=CS(=O)(=O)C2)cc1 (centres undefined),-12%,0%,-1%,i,8%,-10%
COc1ccc2nc(NC(=O)c3cc(=O)c4ccccc4o3)sc2c1,-2%,-25%,31%,i,5%,26%
O=C1OC(Nc2ccc(Br)cn2)c2ccccc21 (centres undefined),-12%,-1%,-3%,i,2%,1%
CCOc1ccc(OCC)c(NC(=O)CN(c2ccc(C)cc2)S(=O)(=O)c2c(C)noc2C)c1,?,23µM*,-3%,i,19%,-1%
COc1ccc(OC)c(-c2ccnc(-n3ncc(C(=O)NC(C)(C)CO)c3C3CC3)n2)c1,-3%[9.04 µM],-14%,.,i,.,.
O=C(Nc1ccc(S(=O)(=O)N2CCOCC2)cc1)c1ccc(S(=O)(=O)N2CCOCC2)cc1,-5%,-4%,2%,i,-35%,16%
COc1ccc(NC(=O)CSc2nnnn2C)c([N+](=O)[O-])c1,11%,-2%,-6%,?,3%,1%

# Source: PubChem BioAssay
